Many of the other results were omitted from the sample, so hits are more common in it than they were.
Pf Dd2 growth: blocks in vitro growth of P. falciparum Dd2; P. falciparum Dd2 growth, SYBR Green, 72 h; Potency, µM (titrated, usually from 28.9 µM), inactives show at the highest dose activity, negative = inhibition, usual class: inhibitors; hit rate 4.3% among 120,000; active = well fitted inhibition curve with a large enough effect;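 note: plate controls were DMSO vehicle for no effect and reference drug for full effect; nearly all actives have a fitted effect of over 65% in size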
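Readout: SYBR Green fluorescence, 485 nm excitation, 535 nm emission, after ~16 h lysis at 37C. Before that, Dd2-infected red cells (2.5% hematocrit) grew 72 h with compound, 29 uM top final concentration.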
Active calls of the source: *; i = inactive; [ ] = remark or other dose. Potency is the fitted concentration of half-maximal effect.

SMILES	Pf Dd2 growth
O=C1NCCCCCCN(C(=O)Nc2ccccc2)[C@H]2CCCC[C@@H]12	7%
CN(Cc1ccc(-c2ccccc2)cc1)Cc1ccccc1Cl	-21%[44.1 µM]
Cc1ccc(C)c(N2CCN(C(=O)CCS(=O)(=O)c3cc(Br)cc4c3N(C(=O)C3CC3)CC4)CC2)c1	11µM*
CCc1ccc(C(=O)c2cn(Cc3ccc(F)cc3)c3cc(OC)c(OC)cc3c2=O)cc1	11µM*
CCN(C)C(=O)Cn1c(Cc2ccccc2)nn(-c2ccccc2OC)c1=O	-13%
Cc1ccccc1C(=O)N1CCC(c2nc3ccccc3s2)CC1	1.3µM*
CS(=O)(=O)c1ccc(OCC2(CNCc3ccc(F)c(F)c3)C[C@@H](O)[C@@H](O)C2)cc1 (some centres not stated)	-13%
O=C(Nc1ccc(F)cc1F)N1CCOC[C@H](Oc2ccc(C(F)(F)F)cc2)C1	2%[44.1 µM]
Cc1nc(-c2ccccc2)sc1-c1ccc(SCC(=O)NCc2ccc(Cl)cc2)nn1	11%
COc1ccc(NC(=O)N(C)Cc2cccc(C(F)(F)F)c2)cc1	-12%[44.1 µM]
COc1ccc(OC)c(NC(=O)C2CCCN(S(=O)(=O)c3c(C)nn(C)c3C)C2)c1 (configuration not stated)	i
COc1cc(CNC(=O)CC2CCOCC2)cc(OC)c1	-18%
O=C(NCc1ccncc1)c1cn(C2CN(C(=O)C3CC3)C2)nn1	21%
CCn1cc(-c2ccc(C)cc2)cc1C(=O)N1CCN(c2ccccn2)CC1	-33%
CCCC(=O)N1Cc2ccccc2CC2(CCCCN2CC2CCOCC2)C1 (configuration not stated)	8.9µM*
CN1CC(=O)N(C2CCCNC2)Cc2c1ncnc2N1CCc2ccccc2C1 (configuration not stated)	3%
Cc1cccc(NC(=O)N2CC3CC(C2)[C@H]2CCCC(=O)N2C3)c1 (some centres not stated)	-13%
O=C(NCC1Cn2cccc2CN1Cc1ccccc1)c1n[nH]c2ccccc12 (configuration not stated)	13µM*
CCCCC(=O)Nc1ccc(NC(=O)CCCN2CCCC2=O)cc1	-17%
COc1cccc(CC(=O)N2CCCC(c3noc(COc4ccccc4F)n3)C2)c1 (configuration not stated)	i
Cc1cc(=O)oc2cc(OCC(=O)Nc3ccc(O)c(C(=O)O)c3)ccc12	5%
CCOc1ccccc1CN1CCC2(CCN(CCC(C)C)CC2)Oc2ccccc21	1µM*
O=C1NCc2ccccc2CC12CCCCN2Cc1ccnc2ccccc12 (configuration not stated)	8.9µM*
COc1ccc2c(c1)c(CN1C[C@@H](CO)[C@H](c3nc(C)no3)C1)cn2C	10µM*
O=C1NCc2ccccc2CC12CCCN2Cc1ccccc1Cl (configuration not stated)	-22%
SMILES	Pf Dd2 growth
COCCN1CCOC2(CCN([S+](=O)([O-])c3ccccc3C)CC2)C1=O	-24%[44.1 µM]
COCC(=O)N1[C@H]2CC[C@@H]1c1cnc(-c3ccccc3)nc1C2	1%
CCn1nccc1C(=O)N1CCC2(CC1)CC(N1CCN(c3ccccn3)CC1)CCO2 (configuration not stated)	i
CC(=O)Nc1cc(C(=O)N2CCC(C)CC2)c2ccc(C)nc2c1	-10%
O=C(c1ccc2c(c1)N(Cc1ccccc1F)C(=O)c1ccccc1S2(=O)=O)N1CCCCC1	i
CCOc1ccc(NC(=O)c2ccc(F)c(S(=O)(=O)N(CC)Cc3ccccc3)c2)cc1	13%
O=C(Cc1c[nH]c2ncc(-c3ccccc3)cc12)N1CCN(c2ccccn2)CC1	i
CCN1CCCCC12Cc1ccccc1CN(C(=O)C1CCN(C)CC1)C2 (configuration not stated)	-17%
C=CCN(C)C(=O)C[C@@H]1c2nc(NC(=O)c3ccco3)sc2C[C@@H]2[C@](C)(CO)[C@H](O)CC[C@]21C	i
COc1ccc(C)cc1NC(=O)N1CCC(CN2CCC(C)CC2)CC1	2%
O=C(c1cccc(F)c1)N1CCC2(CC1)C(=O)NN=C2c1ccccn1	-11%
COc1ccc(NC(=O)C2Cn3cccc3C(=O)N2C)cc1 (configuration not stated)	-18%
COc1cccc(CC(=O)N2CCN(C(=O)c3nnn4c3COC(c3ccc(Cl)cc3)C4)CC2)c1 (configuration not stated)	-22%
O=C(c1cccc(Cl)c1)N1CCC2(CC1)CCN(Cc1cccs1)c1ccccc1O2	7.9µM*
O=C(c1cccc(F)c1)N1CCC2(CC1)CC(OCC1CC1)CCO2 (configuration not stated)	-15%
COc1cccc(C(=O)N2C(C(=O)NC(C)C)COC23CCN(C(=O)c2ccccc2F)CC3)c1 (configuration not stated)	-14%
CCC(=O)N1[C@H]2CC[C@@H]1c1cnc(-c3ccc(F)cc3)nc1C2	-15%
Cc1nc(C2CCCC2)cc([C@H]2CN3CC[C@H]2C[C@@H]3CNC(=O)c2ccco2)n1	i
O=C(c1ccccc1C(F)(F)F)N1CCC2(CC1)CC(O)CCO2 (configuration not stated)	9%
O=C(c1cccc(F)c1)N1CCOC[C@H](Oc2ccc(C(F)(F)F)cn2)C1	-21%[44.1 µM]
Cc1cn2nc(C(=O)N3CCC(NC(=O)c4ccc(F)cc4Cl)CC3)cc2c(=O)[nH]1	i
CNC(=O)[C@@H]1CN(Cc2ccc(Cl)c(F)c2)C[C@H]1CO	-27%
O=C(CCc1nc2ccc(Cl)cc2[nH]1)NCCc1noc(-c2cccnc2)n1	i
COc1ccc(C(=O)N2CC[C@H]3C(=O)NCCCCCCN(Cc4ccncc4)[C@@H]3C2)cc1F	i
COc1ccc(S(=O)(=O)NC[C@H]2C[C@@H]3CCN2C[C@@H]3CN2CCCCC2)cc1	i
SMILES	Pf Dd2 growth
O=C(Nc1cccc(C(F)(F)F)c1)Nc1ccc2snnc2c1	1.1µM*
Cc1ncsc1CN1CCCCCNC(=O)[C@@H]2CCC[C@@H]21	i
COc1ccc(-c2cc(N3CCCC(NC(=O)Cc4cccs4)C3)n[nH]2)cc1 (configuration not stated)	-11%
Cc1cc(C(=O)N2CCC(Oc3ccc(C(=O)NC4CCCC4)cc3Cl)CC2)n(C)n1	i
Cc1cc(NC(=O)N2CC=C(c3c[nH]c4ccccc34)CC2)ccc1Br	-3%
CC(C)CCN1CCC(N2CCN(S(=O)(=O)c3ccc(F)cc3)CC2)C1=O (configuration not stated)	-16%
CC(C)=CCn1c(-c2cc(C)oc2C)cn2cc(C(=O)N(C)CC(C)C)nc2c1=O	11µM*
COc1ccc(C2(C(=O)N3CCCC3c3nc(C4CCOCC4)no3)CC2)cc1 (configuration not stated)	29%
Cc1nc(-c2ccc(N(C)C)cc2)cc([C@H]2CN3CC[C@H]2C[C@@H]3CNC(=O)C(C)(C)C)n1	7.1µM*
COc1ccc(C(=O)N2[C@H]3CC[C@@H]2c2cnc(-c4ccc(F)cc4)nc2C3)cc1F	i
COc1ccc(S(=O)(=O)N2CCCC(Cc3noc(-c4cnccn4)n3)C2)cc1 (configuration not stated)	i
CCOc1ccccc1CN1CCCCCCNC(=O)[C@@H]2CCC[C@@H]21	2.8µM*
C=CCN(C)C(=O)C[C@@H]1c2nc(NC(=O)COC)sc2C[C@@H]2[C@](C)(CO)[C@H](O)CC[C@]21C	-8%
CC(=O)N1CCC(Cc2ccc(C(=O)NCc3cn[nH]c3C)cc2)CC1	-21%
Cc1cccc(C(=O)N2C[C@@H](Oc3ccccc3)C[C@H]2C(=O)NC2CC2)c1	3%
COc1ccc(CNC(=O)C[C@@H]2c3nc(NC(=O)c4cccs4)sc3C[C@@H]3[C@](C)(CO)[C@H](O)CC[C@]32C)cc1	4µM*
